# Bioassay records from PubChem BioAssay.
# Sampled rows, rich in hits. Any-hit rate of the full collection: about 8%.
# SW480 rereplic – DNA re-replication induction in SW480 cells. SW480 DNA re-replication, Hoechst DNA content imaging, 48 h. Potency, µM (titrated, usually from 46.1 µM), most hits filed as activators. actives 1.8% (n = 340,000); also: nearly all actives have a fitted effect of over 55% in size
#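 Treated cells incubate 48 hr (37 C, 5% CO2), are stained 40 min with Hoechst, and nuclear fluorescence is enumerated; a rise in nuclei with high DNA signal marks re-replication.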
# HT1080 IDH1KD tx – toxicity to HT-1080 IDH1 knockdown cells (counter line) | actives 2% (n = 360,000) | Potency, µM (titrated, usually from 46.1 µM), hits mostly cytotoxic | HT-1080 IDH1 knockdown viability, ATP luminescence, 48 h
#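 In this qHTS, HT-1080 cells depleted of IDH1 are exposed for 48 h at 37 °C to compound titrations. Toxicity is scored from CellTiter-Glo luminescence, with DMSO as full viability and medium alone as none.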
# KB-V1 MDR tox – kills drug-selected multidrug resistant KB-V1 cells; KB-V1 MDR cells viability, CellTiter-Glo, 72 h; Potency, µM (series often up to 46.1 µM), most hits filed as cytotoxic; actives 3.4% (n = 400,000); also: nearly all actives have a fitted effect of over 60% in size
#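 KB-V1 MDR subline cells in DMEM (phenol-red free, 10% FBS) exposed to compounds in qHTS concentration series for 72 h at 37 degrees C. Viability read by CellTiter-Glo luminescence; concentration-effect curves fitted after normalization and correction.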
# MCF10A rereplic – DNA re-replication induction in MCF 10a cells | MCF 10A DNA re-replication, Hoechst nuclear intensity, 48 h | Potency, µM (doses to about 46.1 µM), most hits filed as activators | actives 2.9% (n = 350,000) | AID 624296; also: nearly all actives have a fitted effect of over 50% in size
# KB-3-1 tox – KB-3-1 parental cell cytotoxicity; Potency, µM (doses to about 46.1 µM), usual class: cytotoxic; KB-3-1 viability, CellTiter-Glo ATP luminescence, 72 h; AID 1347075; actives 1.4% (n = 400,000); also: nearly all actives have a fitted effect of over 60% in size
#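 Using CellTiter-Glo luminescence, growth of non-resistant KB-3-1 adenocarcinoma cells is assessed 72 h after pin-tool compound addition at 37 °C. Normalized responses across the concentration series yield fitted curves.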
# HT1080NT lethal – kills 2HG-producing HT-1080-NT fibrosarcoma cells; AID 686970; HT-1080-NT fibrosarcoma viability, CellTiter-Glo ATP luminescence, 48 h; Potency, µM (highest dose often 46.1 µM), actives largely listed as cytotoxic; actives 1.6% (n = 360,000);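 also: NT is the 2HG producing partner of a matched IDH1 knockdown line; nearly all actives have a fitted effect of over 55% in size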
#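 HT-1080-NT; 750 cells/well; 5% FBS RPMI; 48 h compound, 37 degrees C; CellTiter-Glo luminescence; curve fitting and curve-class assignment.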
# Numbers stand for hits; n = inactive; u = inconclusive; x = not tested or not shown; [ ] = dose if it differs, or a comment. Calls follow the shape of the dose curve; as a rule, active = well fitted curve in the direction sought with a large enough effect; inconclusive = small, poorly fitted or top-dose-only effect, or another doubt; inactive = no such curve, though single readings can be large; an effect the other way counts as inactive or inconclusive.
SMILES,SW480 rereplic,HT1080 IDH1KD tx,KB-V1 MDR tox,MCF10A rereplic,KB-3-1 tox,HT1080NT lethal
CCNC(=O)COC(=O)c1cc(-c2ccc(OC)cc2)nc2ccccc12,n,n,n,n,n,n
CC1(C(=O)Nc2cccc(OC(F)(F)F)c2)Cc2c(-c3ccc4c(c3)OCO4)ccnc2O1 (centres undefined),x,16µM,n,x,u,u
CCOc1ccc(S(=O)(=O)NCc2ccncc2)cc1NC(=O)c1ccccc1F,n,23µM,u,u,u,u
CCc1nc2sc(C#N)c(N)c2c2c1CCCC2,n,n[9.24 µM],n,n,n,n
CCCCn1cnc2c([nH]c3cc(OC)ccc32)c1=O,n,n,u,n,n,n
COc1ccc(C(=O)CSc2nc3cc(C(=O)NC4CCCC4)ccc3c(=O)n2CC2CCCO2)cc1 (centres undefined),x,x,n,x,n,x
O=C(Nc1nnc(-c2ccccc2Cl)o1)c1ccc(S(=O)(=O)N2CCCCCC2)cc1,u,8.2µM,8.2µM,4µM,u,4.1µM
N#Cc1c(Cl)nsc1NC(=O)c1ccccc1,n,13µM,7.3µM,u,u,8.2µM
O=C1Nc2cc(C(=O)N3CCN(c4ccccn4)CC3)ccc2S/C1=C\c1ccccc1,n,n,n,u,u,n
Cc1ccc(C(=O)N2CCN(c3cccc(Cl)c3)CC2)cc1C,12µM,u,u,18µM,u,u
COC(=O)[C@@]1(Cc2ccc(F)cc2)[C@H]2c3cc(C(=O)N(C)C)n(CCCNc4ncc(C(F)(F)F)cc4Cl)c3C[C@H]2CN1C(=O)c1ccccc1,x,u,18.4µM,x,u,u
O=C(Nc1ccc(F)c(Cl)c1)C1CCCCC1,n,n,n,n,n,n
O=C(Nc1cccc(C(F)(F)F)c1)C1CCCN1S(=O)(=O)c1cccc2cccnc12 (centres undefined),n,n,2.59µM,n,n,n
O=C(CNC(=O)c1ccco1)N/N=C/c1cc(Br)ccc1O,u,26µM,u,u,u,u
COc1cccc(C(C(=O)NC2CCCC2)N(C(=O)c2ccco2)c2ccccc2F)c1OC (centres undefined),n,n,u,n,n,n
O=[N+]([O-])c1cccc(NC2=NCCC2)c1,n,u,n,n,13µM,n
CCn1cc(/C=C/c2cc[n+](C)cc2)c2ccccc21,u,u,n,16.4µM,n,u
CCN(CC(=O)Nc1c(F)cccc1F)C(=O)Cc1csc(-c2ccc(OC)c(OC)c2)n1,n,n,n,n,n,n
CCOC(=O)c1nn(-c2ccccc2)c2nc(-c3ccc(OC)cc3)c(C#N)c(=O)n12,n,n,23µM,n,u,n
O=c1cc(CN2CCN(C/C=C/c3ccccc3)CC2)c2cc(O)ccc2o1,u,u,u,u,u,25.9µM
CC1(C)CC(=O)C2=C(C1)OC1=C(C(=O)CC(C)(C)C1)C2c1ccccc1,n,n,n,n,n,n
Cc1ccc2c(=O)cc(C(=O)Nc3sc4c(c3C(=O)NCc3ccco3)CCC4)oc2c1C,x,x,n,x,n,x
Cc1ccc(NC(=O)COC(=O)CN2C(=O)NC(C)(C)C2=O)cc1S(=O)(=O)N1CCOCC1,n,n,n,n,n,n
O=[N+]([O-])c1ccc(N/N=C/c2cccc(O)c2O)c(S(=O)(=O)N2CCOCC2)c1,4.11µM,n,u,n,u,n
NNS(=O)(=O)c1ccc2c(c1)Cc1cc(S(=O)(=O)NN)ccc1-2,n,n,n,n,n,n
SMILES,SW480 rereplic,HT1080 IDH1KD tx,KB-V1 MDR tox,MCF10A rereplic,KB-3-1 tox,HT1080NT lethal
C[C@H](CO)N1C[C@H](C)[C@@H](CN(C)C(=O)Nc2ccc(C(F)(F)F)cc2)Oc2c(NC(=O)NC3CCCCC3)cccc2C1=O,n,n,n,3.3µM,u,n
CSc1n[nH]c(-c2sccc2OCc2ccc(C)cc2)n1,n,n,16.4µM,n,n,n
COc1cccc(-c2cnc3c(NC(C)=O)cc(-c4cccc(C(=O)NCCN(C)C)c4)cn23)c1,x,u,n,x,n,16µM
CCOc1ccc(S(=O)(=O)Nc2ccc3oc(C)c(C(=O)OCCOC)c3c2)cc1,x,x,u,x,5.8µM,x
Cc1ccc2nc(-c3ccccc3)cc(C(=O)N(C)CC(=O)Nc3ccccc3Br)c2c1,n,u,21µM,u,u,u
Cc1cc(N2CCOCC2)n2ncc(-c3ccc(Cl)cc3)c2n1,20.6µM,n,n,n,n,n
O=C(C1CCC(Cn2c(=S)[nH]c3ccccc3c2=O)CC1)N1CCOCC1 (centres undefined),n,n,23.1µM,n,u,n
Cc1cccc(Oc2nc(-c3ccncc3)nc3ccccc23)c1,n,u,n,u,n,u
CC(C)(C)[C@H](N)C(=O)N[C@H]1CCC2C3CC=C4C[C@@H](O)CC[C@]4(C)C3CC[C@@]21C (some centres undefined),4.6µM,u,u,16µM,u,u
O=C(COc1ccc(Cl)cc1)N1CCN(c2ccc([N+](=O)[O-])c(N3CCOCC3)c2)CC1,n,n,16µM,n,n,n
CC(C)Oc1cccc(C(=O)C2CCCN(S(C)(=O)=O)C2)c1 (centres undefined),n,n,u,n,n,n
C=Cc1cc2c(cc1O)CCC1C2CCC2(C)C(O)CCC12 (centres undefined),u,u,u,10µM,18µM,u
c1ccc2c(c1)OCC(c1nn3c(Cn4nnc5ccccc54)nnc3s1)O2 (centres undefined),n,n,u,n,n,n
O=c1n(Cc2ccccc2)c2cc(Cl)cnc2n1Cc1ccccc1,n[9.22 µM],n,n,u,n,n
CCCCn1nc(NC(=O)c2cccs2)c2cc3cc(OC)ccc3nc21,11.6µM,u,u,u,n,u
COCCn1c(C)c(C(=O)O)sc1=S,n,n,n,n,n,n
O=C(Nc1c(C(=O)c2ccccc2)oc2ccccc12)c1ccc(F)cc1,x,x,n,x,n,x
COc1cc2c(cc1OC)-c1nc3ccccc3c(=O)n1C(C)(C)C2,n,n,9.2µM,n,n,n
COC(=O)CSc1nc(C)cc(C)c1C#N,n,n,u,n,u,n
COc1ccc(C2=NN(C(=O)CN3CCCCC3)C(c3ccc(C)cc3)C2)cc1 (centres undefined),n,n,u,n,n,n
Cc1ccc(S(=O)(=O)N(CC(=O)Nc2ccccc2C(=O)O)c2cccc(Cl)c2C)cc1,x,u,n,16µM,u,u
COc1cccc(-n2c(SCC(=O)NCCC3=CCCCC3)nc3n[nH]c(C)c3c2=N)c1,n,n,13µM,u,n,n
CCC1CCCCN1S(=O)(=O)c1ccc(NC(=O)c2nc(S(C)(=O)=O)ncc2Cl)cc1 (centres undefined),u,3.26µM,u,u,u,4.61µM
Cc1ccccc1COC(=O)c1cc([N+](=O)[O-])ccc1N1CCOCC1,u,u,n,u,u,u
